Assay results from PubChem BioAssay AID1159580 (chemical genetic matrix, 2015).
The whole screen tested about 5,500 compounds, of which about 2,000 (36%) were called active. Inconclusive results (about 18%) are left out. The list shows a part of the results. Values without a mark were called inactive. Cut-off read from the data, not from the text of the source: active = normalized growth mostly below about 0.91 (no sharp cut-off); inconclusive = no clear call, values can overlap the other calls; inactive = mostly above about 0.92.

Test: chemical genetic growth profiling, strain panel (AID 1159580);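 note: tested at 20 µM; growth read once vehicle control cultures reached saturation at 30 °C; 1 = growth at the plate median or of vehicle wells; lower values mean less growth of the strain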
Conditions: growth OD
[1] = S. cerevisiae deletion strains, locus YAL013W, strain DEP1, stronger effect = lower value
[2] = S. cerevisiae deletion strains, locus YBR229C, strain ROT2, stronger effect = lower value
[3] = S. cerevisiae deletion strains, locus YDL101C, strain DUN1, stronger effect = lower value
[4] = S. cerevisiae deletion strains, locus YDR150W, strain NUM1, stronger effect = lower value
[5] = S. cerevisiae deletion strains, locus YEL061C, strain CIN8, stronger effect = lower value
[6] = S. cerevisiae deletion strains, locus YGR078C, strain PAC10, stronger effect = lower value
[7] = S. cerevisiae deletion strains, locus YGR229C, strain SMI1, stronger effect = lower value
[8] = S. cerevisiae deletion strains, locus YHR030C, strain SLT2, stronger effect = lower value
[9] = S. cerevisiae deletion strains, locus YJR043C, strain POL32, stronger effect = lower value
[10] = S. cerevisiae deletion strains, locus YJR075W, strain HOC1, stronger effect = lower value
[11] = S. cerevisiae deletion strains, locus YKL190W, strain CNB1, stronger effect = lower value
[12] = S. cerevisiae deletion strains, locus YLR039C, strain RIC1, stronger effect = lower value
[13] = S. cerevisiae deletion strains, locus YLR262C, strain YPT6, stronger effect = lower value
[14] = S. cerevisiae deletion strains, locus YMR263W, strain SAP30, stronger effect = lower value
[15] = S. cerevisiae deletion strains, locus YNL153C, strain GIM3, stronger effect = lower value
[16] = S. cerevisiae deletion strains, locus YNL322C, strain KRE1, stronger effect = lower value
[17] = S. cerevisiae deletion strains, locus YOL006C, strain TOP1, stronger effect = lower value
[18] = S. cerevisiae deletion strains, locus YPL055C, strain LGE1, stronger effect = lower value
[19] = S. cerevisiae deletion strains, locus YPL241C, strain CIN2, stronger effect = lower value

## O=C(O)c1coc2ccccc2c1=O
[1]
  normalized growth: 1
[2]
  normalized growth: 0.99
S. cerevisiae deletion strains, locus YCL061C, strain MRC1, stronger effect = lower value
  normalized growth: 0.906 (active)
[3]
  normalized growth: 0.973
[4]
  normalized growth: 0.908
[5]
  normalized growth: 1.02
[6]
  normalized growth: 0.995
[7]
  normalized growth: 0.999
[8]
  normalized growth: 0.867
S. cerevisiae deletion strains, locus YHR087W, strain rtc3, stronger effect = lower value
  normalized growth: 0.96
S. cerevisiae deletion strains, locus YJL187C, strain SWE1, stronger effect = lower value
  normalized growth: 0.992
[9]
  normalized growth: 1
[10]
  normalized growth: 0.897
[11]
  normalized growth: 1.01
[12]
  normalized growth: 0.665 (active)
S. cerevisiae deletion strains, locus YLR058C, strain SHM2 (second series), stronger effect = lower value
  normalized growth: 0.995
S. cerevisiae deletion strains, locus YLR085C, strain ARP6, stronger effect = lower value
  normalized growth: 0.853
[13]
  normalized growth: 0.764 (active)
S. cerevisiae deletion strains, locus YML094W, strain GIM5, stronger effect = lower value
  normalized growth: 0.96
S. cerevisiae deletion strains, locus YMR219W, strain ESC1, stronger effect = lower value
  normalized growth: 0.964
[14]
  normalized growth: 0.978
[15]
  normalized growth: 0.982
S. cerevisiae deletion strains, locus YNL298W, strain CLA4 (second series), stronger effect = lower value
  normalized growth: 1
[16]
  normalized growth: 0.994
S. cerevisiae deletion strains, locus YNR030W, strain Alg12, stronger effect = lower value
  normalized growth: 0.888
[17]
  normalized growth: 0.852
[18]
  normalized growth: 0.906
[19]
  normalized growth: 0.833 (active)
S. cerevisiae deletion strains, locus YPR135W, strain CTF4, stronger effect = lower value
  normalized growth: 0.892

## Cc1coc2ccccc2c1=O
[1]
  normalized growth: 0.999
S. cerevisiae deletion strains, locus YBR021W, strain FUR4, stronger effect = lower value
  normalized growth: 0.998
[2]
  normalized growth: 1.01
S. cerevisiae deletion strains, locus YCL029C, strain bik1, stronger effect = lower value
  normalized growth: 1.02
S. cerevisiae deletion strains, locus YDL035C, strain GPR1, stronger effect = lower value
  normalized growth: 1
S. cerevisiae deletion strains, locus YDL074C, strain BRE1, stronger effect = lower value
  normalized growth: 1
[3]
  normalized growth: 1.01
S. cerevisiae deletion strains, locus YDL134C, strain PPH21, stronger effect = lower value
  normalized growth: 1
S. cerevisiae deletion strains, locus YDL185W, strain tfp1, stronger effect = lower value
  normalized growth: 1.01
S. cerevisiae deletion strains, locus YDL192W, strain arf1, stronger effect = lower value
  normalized growth: 1.03
S. cerevisiae deletion strains, locus YDR101C, strain arx1, stronger effect = lower value
  normalized growth: 1.01
[4]
  normalized growth: 1
S. cerevisiae deletion strains, locus YDR162C, strain NBP2, stronger effect = lower value
  normalized growth: 1.01
S. cerevisiae deletion strains, locus YDR318W, strain mcm21, stronger effect = lower value
  normalized growth: 1.02
S. cerevisiae deletion strains, locus YDR388W, stronger effect = lower value
  normalized growth: 1.02
S. cerevisiae deletion strains, locus YDR502C, strain sam2, stronger effect = lower value
  normalized growth: 1.02
[5]
  normalized growth: 1
S. cerevisiae deletion strains, locus YER110C, stronger effect = lower value
  normalized growth: 1.03
S. cerevisiae deletion strains, locus YER155C, strain BEM2, stronger effect = lower value
  normalized growth: 1.01
S. cerevisiae deletion strains, locus YER167W, strain BCK2, stronger effect = lower value
  normalized growth: 1.01
S. cerevisiae deletion strains, locus YGL078C, strain dbp3, stronger effect = lower value
  normalized growth: 1.02
S. cerevisiae deletion strains, locus YGL086W, strain mad1, stronger effect = lower value
  normalized growth: 1.02
S. cerevisiae deletion strains, locus YGL248W, strain PDE1, stronger effect = lower value
  normalized growth: 1
[6]
  normalized growth: 1.01
S. cerevisiae deletion strains, locus YGR135W, strain pre9, stronger effect = lower value
  normalized growth: 1.01
[7]
  normalized growth: 0.991
S. cerevisiae deletion strains, locus YGR252W, strain gcn5, stronger effect = lower value
  normalized growth: 1.03
[8]
  normalized growth: 0.997
S. cerevisiae deletion strains, locus YHR079C, strain IRE1 (second series), stronger effect = lower value
  normalized growth: 1.02
S. cerevisiae deletion strains, locus YHR094C, strain hxt1, stronger effect = lower value
  normalized growth: 1.02
S. cerevisiae deletion strains, locus YHR129C, strain ARP1, stronger effect = lower value
  normalized growth: 1
S. cerevisiae deletion strains, locus YHR200W, strain rpn10, stronger effect = lower value
  normalized growth: 1.03
S. cerevisiae deletion strains, locus YIL066C, strain RNR3, stronger effect = lower value
  normalized growth: 1.01
S. cerevisiae deletion strains, locus YIL073C, strain SPO22, stronger effect = lower value
  normalized growth: 1.09
S. cerevisiae deletion strains, locus YIL125W, strain kgd1, stronger effect = lower value
  normalized growth: 1.03
S. cerevisiae deletion strains, locus YIR030C, strain dcg1, stronger effect = lower value
  normalized growth: 1.03
S. cerevisiae deletion strains, locus YJL095W, strain BCK1, stronger effect = lower value
  normalized growth: 0.988
S. cerevisiae deletion strains, locus YJL134W, strain LCB3, stronger effect = lower value
  normalized growth: 0.999
S. cerevisiae deletion strains, locus YJL168C, strain set2, stronger effect = lower value
  normalized growth: 1.03
S. cerevisiae deletion strains, locus YJL187C, strain SWE1 (second series), stronger effect = lower value
  normalized growth: 1
[9]
  normalized growth: 0.992
[10]
  normalized growth: 1
S. cerevisiae deletion strains, locus YKL009W, strain mrt4, stronger effect = lower value
  normalized growth: 1.02
S. cerevisiae deletion strains, locus YKL068W, stronger effect = lower value
  normalized growth: 1.01
S. cerevisiae deletion strains, locus YKL085W, strain MDH1 (second series), stronger effect = lower value
  normalized growth: 1.01
S. cerevisiae deletion strains, locus YKL085W, strain MDH1, stronger effect = lower value
  normalized growth: 1.01
[11]
  normalized growth: 1
S. cerevisiae deletion strains, locus YKR001C, strain vps1, stronger effect = lower value
  normalized growth: 1.02
[12]
  normalized growth: 1.01
S. cerevisiae deletion strains, locus YLR058C, strain SHM2, stronger effect = lower value
  normalized growth: 1
S. cerevisiae deletion strains, locus YLR102C, strain apc9, stronger effect = lower value
  normalized growth: 1.04
[13]
  normalized growth: 1.01
S. cerevisiae deletion strains, locus YLR268W, strain sec22, stronger effect = lower value
  normalized growth: 1.01
S. cerevisiae deletion strains, locus YLR330W, strain CHS5, stronger effect = lower value
  normalized growth: 1.01
S. cerevisiae deletion strains, locus YLR342W, strain FKS1 (second series), stronger effect = lower value
  normalized growth: 1.01
S. cerevisiae deletion strains, locus YLR371W, strain rom2, stronger effect = lower value
  normalized growth: 1.03
S. cerevisiae deletion strains, locus YLR418C, strain cdc73, stronger effect = lower value
  normalized growth: 1.01
S. cerevisiae deletion strains, locus YML016C, strain PPZ1, stronger effect = lower value
  normalized growth: 1
S. cerevisiae deletion strains, locus YML032C, strain rad52, stronger effect = lower value
  normalized growth: 1.05
S. cerevisiae deletion strains, locus YML124C, strain tub3, stronger effect = lower value
  normalized growth: 1.02
S. cerevisiae deletion strains, locus YMR078C, strain ctf18, stronger effect = lower value
  normalized growth: 1.03
S. cerevisiae deletion strains, locus YMR223W, strain ubp8, stronger effect = lower value
  normalized growth: 1.02
[14]
  normalized growth: 0.998
S. cerevisiae deletion strains, locus YMR307W, strain GAS1, stronger effect = lower value
  normalized growth: 1
S. cerevisiae deletion strains, locus YNL067W, strain RPL9B, stronger effect = lower value
  normalized growth: 0.992
S. cerevisiae deletion strains, locus YNL128W, strain TEP1, stronger effect = lower value
  normalized growth: 1.01
[15]
  normalized growth: 0.985
S. cerevisiae deletion strains, locus YNL233W, strain BNI4, stronger effect = lower value
  normalized growth: 0.995
S. cerevisiae deletion strains, locus YNL250W, strain rad50, stronger effect = lower value
  normalized growth: 1.03
S. cerevisiae deletion strains, locus YNL271C, strain bni1, stronger effect = lower value
  normalized growth: 1.03
S. cerevisiae deletion strains, locus YNL298W, strain CLA4, stronger effect = lower value
  normalized growth: 1.02
S. cerevisiae deletion strains, locus YNL307C, strain MCK1, stronger effect = lower value
  normalized growth: 1.03
[16]
  normalized growth: 1
S. cerevisiae deletion strains, locus YNR052C, strain pop2, stronger effect = lower value
  normalized growth: 1.04
[17]
  normalized growth: 0.974
S. cerevisiae deletion strains, locus YOL012C, strain htz1
  normalized growth: 0.801
S. cerevisiae deletion strains, locus YOL147C, strain pex11, stronger effect = lower value
  normalized growth: 1.02
S. cerevisiae deletion strains, locus YOR061W, strain CKA2, stronger effect = lower value
  normalized growth: 1
S. cerevisiae deletion strains, locus YOR069W, strain VPS5, stronger effect = lower value
  normalized growth: 0.998
S. cerevisiae deletion strains, locus YOR136W, strain idh2, stronger effect = lower value
  normalized growth: 1.02
S. cerevisiae deletion strains, locus YOR144C, strain elg1, stronger effect = lower value
  normalized growth: 1.01
S. cerevisiae deletion strains, locus YOR184W, strain ser1, stronger effect = lower value
  normalized growth: 1.04
S. cerevisiae deletion strains, locus YOR316C, strain cot1, stronger effect = lower value
  normalized growth: 1.02
[18]
  normalized growth: 1.01
[19]
  normalized growth: 1
S. cerevisiae deletion strains, locus YPR119W, strain clb2, stronger effect = lower value
  normalized growth: 1.03
S. cerevisiae deletion strains, locus YPR141C, strain kar3, stronger effect = lower value
  normalized growth: 1.03
S. cerevisiae deletion strains, locus YPR163C, strain tif3, stronger effect = lower value
  normalized growth: 1.03
S. cerevisiae deletion strains, locus YPR167C, strain met16, stronger effect = lower value
  normalized growth: 1.03
S. cerevisiae deletion strains, strain wtn01, stronger effect = lower value
  normalized growth: 1.03
S. cerevisiae strains, strain wild type, stronger effect = lower value
  normalized growth: 1
